Assay results published in PubChem BioAssay (EPA / NIEHS).
Records with an inconclusive call do not appear. Active and inactive are the calls of the source. The calls were made as follows, unless noted: active = hit-call score of the fitted dose curve at least 0.9, where 1 is the maximum; inconclusive = response in the unintended direction; inactive = score below 0.9.

Tests used:
[1] = TOX21_p53_BLA_p2_viability: Viability Assessment in the Tox21 HCT-116 p53 Agonism Beta-lactamase Assay, Phase 2 (AID 2283591);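 also: compound exposure lasted 16 h at 37 °C; actives lower the ATP signal meaning cytotoxicity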
In short: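 HCT-116 p53-bla cells (4000/well) rested 5 h at 37C, then received compounds in DMSO (217-fold dilution) for 16 h at 37C, 5% CO2. After the CCF4 read, CellTiter-Glo was added; ATP luminescence was read after 30 min at room temperature.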

[2] = molecular target: Cellular tumor antigen p53 (Homo sapiens) (UniProt P04637); assay: TOX21_p53_BLA_p2_ratio: Tox21 HCT-116 p53 Agonism Beta-lactamase Assay, Ratio, Phase 2 (AID 2283592)
Sequence of Cellular tumor antigen p53 (Homo sapiens) (P04637 whole entry, looked up): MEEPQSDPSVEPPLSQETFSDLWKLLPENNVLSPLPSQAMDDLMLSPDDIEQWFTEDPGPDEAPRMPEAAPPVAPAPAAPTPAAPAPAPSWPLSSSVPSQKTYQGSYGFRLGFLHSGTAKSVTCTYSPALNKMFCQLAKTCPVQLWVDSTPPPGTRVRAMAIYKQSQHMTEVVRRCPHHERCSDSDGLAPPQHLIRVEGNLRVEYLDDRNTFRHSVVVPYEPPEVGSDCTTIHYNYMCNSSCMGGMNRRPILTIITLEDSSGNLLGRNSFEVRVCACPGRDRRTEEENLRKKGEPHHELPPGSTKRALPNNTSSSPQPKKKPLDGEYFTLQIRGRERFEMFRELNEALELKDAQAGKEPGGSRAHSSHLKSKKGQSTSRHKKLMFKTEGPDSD
In short: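 HCT116 cells carrying a p53-responsive beta-lactamase reporter were plated, incubated 5 h at 37C, then dosed with compounds in DMSO (217-fold dilution) for 16 h. CCF4-AM substrate was added for 2 h at room temperature; the 460/530 nm emission ratio gave gain-of-signal activity relative to DMSO.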

[3] = TOX21_p53_BLA_p3_viability: Viability Assessment in the Tox21 HCT-116 p53 Agonism Beta-lactamase Assay, Phase 3 (AID 2283593);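 also: cells exposed to compound for 16 h before reading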
In short: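 HCT-116 cells (4000/well) rested 5 h at 37C, then got DMSO compounds by pin tool (217-fold dilution) for 16 h at 37C, 5% CO2. After the bla read, CellTiter-Glo was added and luminescence read at 30 min, room temperature.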

[4] = TOX21_p53_BLA_p4_viability: Viability Assessment in the Tox21 HCT-116 p53 Agonism Beta-lactamase Assay, Phase 4 (AID 2283597);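 also: hits lower the luminescence signal meaning cytotoxicity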
In short: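 HCT116 p53-bla cells (4000/well) rested 5 h at 37C, then received compounds in DMSO (217-fold dilution) for 16 h at 37C, 5% CO2. CellTiter-Glo was added after the CCF4-AM read, and luminescence was read after 30 min at room temperature.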

[5] = molecular target: Cellular tumor antigen p53 (Homo sapiens) (UniProt P04637); assay: TOX21_p53_BLA_p5_ratio: Tox21 HCT-116 p53 Agonism Beta-lactamase Assay, Ratio, Phase 5 (AID 2283599)
In short: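 HCT-116 cells carrying a p53-inducible beta-lactamase reporter were seeded at 4000 cells/well and dosed after 5 h with compound in DMSO (217-fold dilution). After 16 h at 37C, CCF4-AM substrate was added for 2 h, and the 460/530 nm emission ratio was scored as gain-of-signal versus DMSO.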

[6] = TOX21_p53_BLA_p5_viability: Viability Assessment in the Tox21 HCT-116 p53 Agonism Beta-lactamase Assay, Phase 5 (AID 2283600)
In short: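 Cells were plated at 4000/well, rested 5 h at 37C, then given compounds in DMSO (217-fold dilution) for 16 h at 37C, 5% CO2. Following the CCF4-AM beta-lactamase read, CellTiter-Glo was added and luminescence was read after 30 min at room temperature.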

[7] = molecular target: Cellular tumor antigen p53 (Homo sapiens) (UniProt P04637); assay: TOX21_p53_BLA_p4_ratio: Tox21 HCT-116 p53 Agonism Beta-lactamase Assay, Ratio, Phase 4 (AID 2283601)
In short: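 HCT116 cells carrying an inducible beta-lactamase reporter were plated at 4000 cells/well, rested 5 h, then exposed to compounds in DMSO (217-fold dilution) for 16 h at 37C. CCF4-AM substrate was loaded 2 h at room temperature; 460/530 nm emission ratio scored gain-of-signal versus DMSO.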

[8] = CCTE_Deisenroth_H295R-HTRF_384WELL_ESTRADIOL: CCTE's H295R-HTRF Assay Evaluation of Estradiol Concentration, Deisenroth Lab (AID 2284361; active = hit-call score of the fitted dose curve at least 0.9, where 1 is the maximum; inactive = score below 0.9); conditions: actives raise or lower the signal
In short: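 H295R cells exposed 48 h to chemicals at 0.001 - 100 uM final (nine points, triplicate); estradiol in conditioned medium measured by HTRF immunoassay, fitted bidirectionally versus DMSO. Viability by CellTiter-Glo on same plates.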

[9] = CCTE_Deisenroth_H295R-HTRF_384WELL_TESTOSTERONE: CCTE's H295R-HTRF Assay Evaluation of Testosterone Concentration, Deisenroth Lab (AID 2284373; active = hit-call score of the fitted dose curve at least 0.9, where 1 is the maximum; inactive = score below 0.9); conditions: actives raise or lower the signal
In short: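 Secreted testosterone was quantified by HTRF immunoassay of medium from human adrenocortical H295R cells after 48 h chemical exposure at 0.001–100 uM final. Gain or loss was fitted against DMSO. ATP-based viability was read on matched wells, five experimental replicates.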

[10] = CCTE_Deisenroth_H295R-HTRF_384WELL_CTOX: Cytotoxicity Assessment in CCTE's H295R-HTRF Assay, Deisenroth Lab (AID 2284380)
In short: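 H295R adrenocortical carcinoma cells plated 24 h, then exposed 48 h to nine-point series 0.001–100 uM final, triplicate, n=5. ATP measured by CellTiter-Glo 2.0 luminescence on same plates after medium collection; loss versus DMSO.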

[11] = molecular target: PGR (gene 5241) (UniProt P06401); assay: TOX21_PR_BLA_Followup_Antagonist_ratio: Tox21 HEK293 Progesterone Receptor (PR) Antagonism Beta-lactamase Follow-Up Assay, Ratio (AID 2283934)
Sequence of PGR (gene 5241) (P06401 whole entry, looked up): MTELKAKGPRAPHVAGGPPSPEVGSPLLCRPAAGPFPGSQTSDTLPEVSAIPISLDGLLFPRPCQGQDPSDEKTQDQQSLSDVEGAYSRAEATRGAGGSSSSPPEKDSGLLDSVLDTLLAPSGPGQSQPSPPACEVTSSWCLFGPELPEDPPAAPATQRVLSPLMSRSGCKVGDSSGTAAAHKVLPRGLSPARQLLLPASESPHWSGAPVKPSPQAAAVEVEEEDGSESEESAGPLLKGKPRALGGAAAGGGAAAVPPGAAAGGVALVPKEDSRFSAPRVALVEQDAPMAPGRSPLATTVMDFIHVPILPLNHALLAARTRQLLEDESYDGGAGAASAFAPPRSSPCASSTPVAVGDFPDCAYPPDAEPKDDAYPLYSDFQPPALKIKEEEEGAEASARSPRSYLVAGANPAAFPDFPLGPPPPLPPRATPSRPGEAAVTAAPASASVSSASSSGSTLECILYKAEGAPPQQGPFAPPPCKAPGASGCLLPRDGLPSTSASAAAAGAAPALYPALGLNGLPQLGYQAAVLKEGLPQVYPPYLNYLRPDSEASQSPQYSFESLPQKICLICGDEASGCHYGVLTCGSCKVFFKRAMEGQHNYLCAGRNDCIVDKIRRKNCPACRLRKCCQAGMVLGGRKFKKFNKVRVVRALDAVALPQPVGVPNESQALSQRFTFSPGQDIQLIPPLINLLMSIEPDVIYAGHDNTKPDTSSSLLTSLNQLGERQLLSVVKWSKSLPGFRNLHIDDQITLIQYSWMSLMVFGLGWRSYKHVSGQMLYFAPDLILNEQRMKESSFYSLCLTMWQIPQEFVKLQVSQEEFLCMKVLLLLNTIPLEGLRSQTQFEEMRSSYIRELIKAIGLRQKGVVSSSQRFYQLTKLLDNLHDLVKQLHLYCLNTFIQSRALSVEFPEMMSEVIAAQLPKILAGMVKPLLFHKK
In short: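 PR-UAS-bla HEK293T cells, 3,000/well in 2% charcoal-stripped FBS, given compound plus 1nM R5020 agonist for 16 hr at 37C. Beta-lactamase FRET substrate 2 hours, ratio cleaved/uncleaved fluorescence; viability by CellTiter-Glo in same wells.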

[12] = TOX21_PR_BLA_Followup_Agonist_viability: Viability Assessment in the Tox21 HEK293 Progesterone Receptor (PR) Agonism Beta-lactamase Follow-Up Assay (AID 2283935);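 also: signal loss means lower viability so actives are cytotoxic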
In short: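 PR-UAS-bla HEK293T cells in 2% charcoal-stripped FBS medium, plated 6 hr before compound addition, exposed 16 hr at 37C. Viability read by CellTiter-Glo ATP luminescence after 30 min at room temperature, in the same wells as the beta-lactamase readout.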

[13] = TOX21_PR_BLA_Followup_Antagonist_viability: Viability Assessment in the Tox21 HEK293 Progesterone Receptor (PR) Antagonism Beta-lactamase Follow-Up Assay (AID 2283936);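 also: hits lower the luminescence signal meaning cytotoxicity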
In short: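 PR-UAS-bla HEK293T cells (3,000/well, 2% charcoal-stripped FBS) given compound plus R5020 agonist, 16 h at 37C. CellTiter-Glo added after bla read, 30 min at room temperature; luminescence loss indicates cytotoxicity.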

[14] = molecular target: PGR (gene 5241) (UniProt P06401); assay: TOX21_PR_LUC_Followup_Agonist: Tox21 HEK293 Progesterone Receptor (PR) Agonism Luciferase Follow-Up Assay (AID 2283937; active = hit-call score of the fitted dose curve at least 0.9, where 1 is the maximum; inactive = score below 0.9)
In short: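 HEK293-PR-A-luc cells, conditioned 5 days in 10% charcoal-stripped FBS medium, seeded 3,000/well for 5 h, then compound-treated 16 h at 37C. ONE-Glo luminescence read after 30 min at room temperature; gain of signal versus DMSO.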

[15] = molecular target: PGR (gene 5241) (UniProt P06401); assay: TOX21_PR_LUC_Followup_Antagonist: Tox21 HEK293 Progesterone Receptor (PR) Antagonism Luciferase Follow-Up Assay (AID 2283938);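 also: curve fitted upward as signal gain over DMSO baseline despite antagonist label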
In short: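 HEK293-PR-A-luc cells were precultured 5 days in medium with 10% charcoal-stripped FBS, seeded 3,000/well, then exposed to compounds in DMSO for 16 h at 37C. Luciferase was read by ONE-Glo luminescence after 30 min at room temperature.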

[16] = TOX21_PR_LUC_Followup_Agonist_viability: Viability Assessment in the Tox21 HEK293 Progesterone Receptor (PR) Agonism Luciferase Follow-Up Assay (AID 2283941);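 also: loss of signal means cytotoxicity so actives lower viability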
In short: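 HEK293-PR-A-luc cells, kept in 10% charcoal-stripped FBS medium, were treated with compounds for 16 h at 37C. Viability read as cellular ATP by luciferase-coupled luminescence; loss of signal indicates cytotoxicity.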

Measured: AC50

C[C@@H]1CC[C@@]2(OC1)O[C@H]1[C@@H](O)[C@H]3[C@@H]4CC[C@H]5C[C@@H](O[C@@H]6O[C@H](CO)[C@H](O[C@@H]7O[C@H](CO)[C@@H](O)[C@H](O[C@@H]8OC[C@@H](O)[C@H](O)[C@H]8O)[C@H]7O[C@@H]7O[C@H](CO)[C@@H](O)[C@H](O[C@@H]8O[C@H](CO)[C@@H](O)[C@H](O)[C@H]8O)[C@H]7O)[C@H](O)[C@H]6O)[C@H](O)C[C@]5(C)[C@H]4CC[C@]3(C)[C@H]1[C@@H]2C
active: [1] 19 µM | [2] 39.1 µM | [3] 48.5 µM | [4] 18.7 µM | [5] 69.7 µM | [6] 33.3 µM | [7] 76.9 µM | [8] 88.2 µM | [9] 2.93 µM | [10] 6.26 µM

CN1C[C@H](CNC(=O)OCc2ccccc2)C[C@@H]2c3cccc4c3c(cn4C)C[C@H]21
active: [4] 38.7 µM
inactive: [1] | [2] | [3] | [6]

Cc1ccc2c(c1)C1CN(C)CCC1N2 (stereo unspecified)
inactive: [1] | [2] | [3] | [5] | [7]

CN1CCC(O)(c2ccc(F)cc2)C(C(=O)c2ccc(F)cc2)C1 (stereo unspecified)
inactive: [1] | [2] | [3] | [5]

CCN(CC)CCOC(=O)C(O)(c1ccccc1)c1ccccc1
inactive: [1] | [2] | [3] | [5] | [6]

O=[N+]([O-])c1ccc2ccc3cccc4ccc1c2c34
inactive: [1] | [2] | [3] | [5] | [6] | [7] | [12] | [13] | [14] | [16]
active: [11] 12.2 µM | [15] 13 µM
